# This is a sample that favours compounds with a hit; in the whole collection about 17% have one here.
# HT1080NT lethal: kills 2HG-producing HT-1080-NT fibrosarcoma cells; HT-1080-NT fibrosarcoma viability, CellTiter-Glo ATP luminescence, 48 h; Potency, µM (series often up to 46.1 µM), for the others: at the highest dose activity, negative = less viability, usual class: cytotoxic; hit rate 1.6% among 360,000; AID 686970;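 further: NT is the 2HG producing partner of a matched IDH1 knockdown line; 0% = DMSO-treated cells and -100% = media-only wells without cells; nearly all actives have a fitted effect of over 55% in size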
#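 A 48-hour cytotoxicity screen used HT-1080-NT cells plated 2 hours before compound delivery. ATP-based CellTiter-Glo luminescence measured viability, normalized to DMSO and no-cell controls.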
# HT1080 IDH1KD tx: toxicity to HT-1080 IDH1 knockdown cells (counter line); HT-1080 IDH1 knockdown viability, ATP luminescence, 48 h; Potency, µM (highest dose often 46.1 µM), inactives show at the top dose activity, negative = toxicity, most hits filed as cytotoxic; hit rate 2% among 360,000; AID 686971;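 further: 0% = DMSO wells and -100% = cell-free medium wells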
#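 After a 2 h attachment period, IDH1KD HT-1080 cells took pin-transferred compound for 48 h at 37 °C; ATP-based luminescence after 10 min room-temperature reagent incubation reported viability.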
# HepG2 viability: counter-screen for TGF-b inhibitors: cytotoxicity in HepG2 cells | HepG2 CAGA-GFP viability, ATP luminescence, 18 h | Potency, µM (titrated, usually from 46.1 µM), without a hit: at the top dose activity change, negative = cytotoxicity, hits mostly cytotoxic | hit rate 0.76% among 410,000
#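 CellTiter-Glo luminescence gave cytotoxicity after 18 hours at 37 degrees C. The cells were HepG2 CAGA-GFP in 1% FBS DMEM, stimulated with 500 pg/mL TGF-beta after compound addition. %Activity was normalised to no-cell wells (complete cell-killing) and DMSO (no toxicity), and curves were fitted and classified.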
# TGFb inhibitor: inhibitors of TGF-b signaling; AID 588855; hit rate 1.2% among 410,000; Potency, µM (titrated, usually from 46.1 µM), inactives show at the highest dose activity, negative = inhibition, hits mostly inhibitors; HepG2 CAGA-GFP TGF-b/SMAD3 reporter, GFP fluorescence, 18 h; TGF-beta stimulated, 500 pg/mL final; further: on the % scale 0 is the no-effect control and ±100 the full control effect; nearly all actives have a fitted effect of over 65% in size
#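 First, reporter cells (HEPG2 CAGA-GFP) rested 2 h at 37 degrees C. Next, compounds were pinned in and TGF-beta added to 500 pg/mL final. After 18 h, GFP was imaged per cell and summed per well.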
# DT40 TDP1 no CPT: qHTS for Inhibitors of human tyrosyl-DNA phosphodiesterase 1 (TDP1): qHTS in cells in absence of CPT. hit rate 15% among 420,000. DT40 Tdp1-/- hTDP1 cells, no CPT, ATP luminescence, 48 h. Potency, µM (top dose mostly 46.2 µM), without a hit: at the highest dose activity change, negative = growth inhibition, usual class: inhibitors; further: on the % scale 0 is the no-effect control and ±100 the full control effect; nearly all actives have a fitted effect of over 55% in size
#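 Chicken DT40 Tdp1-/- cells complemented with human TDP1, screened without camptothecin (DMSO vehicle only), 400 cells/well. Compounds pin-transferred, cells incubated at 37 °C for at least 48 hr. Growth read as ATP-dependent luminescence (CellTiter-Glo, 30 min at RT).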
# TDP1 cell CPT: DT40-hTDP1 cell growth loss with CPT. chicken DT40 Tdp1-/-;hTDP1 cells + 20 nM CPT, ATP luminescence, 48 h. Potency, µM (highest dose often 46.2 µM), for inactives: at the highest dose activity change, negative = growth inhibition, hits mostly inhibitors. AID 686979. hit rate 12% among 420,000; further: on the % scale 0 is the no-effect control and ±100 the full control effect; nearly all actives have a fitted effect of over 55% in size
#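 Chicken DT40 Tdp1-/- cells stably complemented with human TDP1 were seeded at 400 cells/well in medium containing 20 nM camptothecin, exposed to pin-transferred compounds, and grown at 37 °C for at least 48 hr. Viability was read as ATP luminescence.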
# * hit, by the source's call; u = inconclusive; x = not tested or not shown; [ ] = another dose, or the depositor's remark. The call rests on the fitted dose curve; in most records, active means well fitted curve in the direction sought with a large enough effect; inconclusive means small, poorly fitted or top-dose-only effect, or another doubt; inactive means no such curve, though single readings can be large; an effect the other way counts as inactive or inconclusive. Potency means the concentration at half of the fitted maximal effect.
SMILES,HT1080NT lethal,HT1080 IDH1KD tx,HepG2 viability,TGFb inhibitor,DT40 TDP1 no CPT,TDP1 cell CPT
C=CCN(Cc1ccc(OC)c(OC)c1)C(=O)c1cc2cc(F)ccc2[nH]1,u,u,-41.0%,u,u,13µM*
CC1(C)CC2(CC(c3ccccc3)c3ccc(O)cc3O2)NC(=S)N1 (configuration not stated),-17.3%,-20.7%,-36.1%,-29.3%,9.2µM*,u
O=C(CCn1cccn1)Nc1ccc2c(c1)OCCO2,-2.3%,4.2%,2.4%,14.9%,-17.4%,-0.8%
COc1ccc2c(c1)-c1nc(NC(=O)c3ccc(OC)c(Br)c3)sc1CC2,x,x,-51.6%,-6.1%,8.2µM*,u
COC(=O)[C@]1(Cc2ccccc2)N[C@H](c2ccc(-c3cc(C(C)=O)cs3)cc2)[C@@H]2C(=O)N(C)C(=O)[C@@H]21,1.8%,6.0%,5.4%,5.6%,23.1µM*,16.4µM*
CC1CC(C)CN(C(=O)c2ccncc2)C1 (configuration not stated),17.2%,5.9%,4.2%,12.6%,-17.8%,0.3%
COc1cc2c(cc1OC)C(c1cc(OC)c(O)c(OC)c1)CC(=O)N2 (configuration not stated),x,x,-4.1%,u,-0.5%,15.8%
CC(=O)c1cccc(NC(=O)C2Cc3c(-c4cccc(C(N)=O)c4)ccnc3O2)c1 (configuration not stated),u,-12.0%,-29.1%,39.9%,16.4µM*,16.4µM*
Cc1cccc2nc(-c3ccco3)c(Nc3ccc4c(c3)OCCO4)n12,26.4%,-3.9%,22.0%,-2.4%,u,u
Cc1nn(-c2ccc(N3CCCCC3)nn2)c(C)c1CCC(=O)Nc1ccc(F)cc1,0.3%,-1.1%,-11.3%,-0.7%,-16.2%,-11.9%
COc1ccc(-c2c(C)oc3ccc(C)cc23)cc1,0.8%,-12.5%,-19.5%,-8.7%,0.1%,-29.2%
Cc1cc(OC(=O)c2ccccc2Br)cc(=O)n1C,-20.5%,-2.1%,0.0%,-6.8%,u,20.6µM*
O=C(COC(=O)c1nc(Cl)ccc1Cl)NNC(=O)c1cccs1,1.3%,-0.5%,-14.8%,-4.6%,3.1%,0.6%
CCOC(=O)c1ccc(N2C(=O)C(CC(N)=O)N(CCc3ccc(OC)c(OC)c3)C2=S)cc1 (configuration not stated),9.1%,-2.2%,-3.1%,3.3%,9.6%,17.3%
COc1cc(/C=C(\C(=O)O)c2ccc(S(=O)(=O)N3CCCC3)s2)ccc1OCCC(C)C,-0.5%,-0.2%,-13.1%,-1.3%,u,23.1µM*
COC(=O)c1ccc(NC(=O)CC2C(=O)N(c3ccc(F)cc3)C(=O)N2Cc2ccc(OC)cc2)cc1 (configuration not stated),x,x,-24.1%,u,18.4µM*,u
Cc1ccc(Cn2nc(C)c(NC(=O)c3cc(-c4ccco4)on3)c2C)cc1,-2.0%,u,-23.7%,-0.7%,u,u
Cn1c(=O)c(=O)n(C)c2cc([N+](=O)[O-])c([N+](=O)[O-])cc21,u,u,-0.7%,-2.0%,18.4µM*,14.6µM*
Cc1ccc(SCC(=O)Nc2ccc(N3CCOCC3)cc2)c(C)c1,-0.1%,0.0%,15.0%,1.1%,-17.6%,-0.1%
COc1cccc(CNC(=O)Cc2ccc(NC(=O)N3CCSc4ncccc43)cc2)c1OC,x,x,-4.0%,0.0%,u,u
COc1nc(N/N=C/c2ccc(-c3ccccc3[N+](=O)[O-])o2)nc(N2CCOCC2)n1,-0.4%,8.1%,-13.3%,2.6%,u,u
CCc1cc2c(COC(=O)c3c(C)noc3C)cc(=O)oc2cc1O,-8.8%,-9.7%,-14.8%,-16.4%,10.3µM*,u
CCc1nc2c(OCc3cc(Cl)cc(Cl)c3)cccn2c1N(C)C(=O)c1ccccc1F,18.4µM*,u,-38.1%,u,u,u
Cc1ccccc1Cn1nnc2c1C(=O)c1ccccc1C2=O,-9.0%,23.1µM*,-88.3%,3.55µM*,6.51µM*,8.2µM*
Cc1cc(NC(=O)c2cc(-c3ccco3)on2)nn1Cc1ccc(Cl)cc1,-27.7%,-14.1%,-43.9%,-18.6%,25.9µM*,20.6µM*
SMILES,HT1080NT lethal,HT1080 IDH1KD tx,HepG2 viability,TGFb inhibitor,DT40 TDP1 no CPT,TDP1 cell CPT
Cc1ccc(OCCC(=O)OCC(=O)c2ccc3c(c2)NC(=O)CO3)cc1,-1.2%[9.24 µM],2.5%,-2.9%,9.9%,4.0%,2.5%
O=C1C2C3C=CC(C3)C2C(=O)N1/N=C/c1cn(Cc2ccc(F)cc2)c2ccccc12 (configuration not stated),-20.4%,u,0.891µM*,u,-19.0%,-2.8%
COCc1c(C(=O)OCC(=O)NCCc2ccc(S(N)(=O)=O)cc2)oc2ccccc12,15.5%,0.8%,-17.7%,-2.8%,-2.6%,5.4%
Cc1ccc(NC(=O)c2ccc(OC(F)(F)F)cc2)cc1S(=O)(=O)N(C)C,-23.9%,-27.9%,-33.5%,u,25.9µM*,u
CCOC(CCNC(=O)c1cc(-c2cccs2)nc2ccccc12)OCC,-3.5%,-4.9%,0.0%,-2.3%,u,20.6µM*
CN(C)c1ccc(C(CNC(=O)c2ccc(C#N)cc2)c2c[nH]c3ccccc23)cc1 (configuration not stated),-17.3%,-26.0%,-25.4%,u,20.6µM*,u
Cc1ccc(OCC(=O)N(Cc2ccccc2)c2ccccn2)cc1,10.9%,-1.0%,-1.3%,6.2%,1.3%,-14.7%
COC(=O)CSc1ncnc2c1sc1nc(N3CCOCC3)c3c(c12)CCCC3,16.3%,17.2%,9.2%,1.5%,-4.9%,-5.5%
Cc1ccccc1CSc1nc2n(n1)C(c1cccs1)C1=C(CCCC1=O)N2 (configuration not stated),u,u,-2.7%,u,18.4µM*,20.6µM*
CC(C)Oc1ccc(CNS(=O)(=O)c2ccc(-c3cc(C(F)(F)F)on3)s2)cc1,x,x,0.1%,-0.1%,-21.4%,-14.9%
COc1ccc(C(CC(=O)Nc2cccc(C)c2C)N2Cc3ccccc3C2=O)cc1 (configuration not stated),x,x,-22.8%,-10.2%,16.4µM*,13µM*
COc1cc(CN(C(=O)COc2ccc(C)cc2)c2ccccn2)cc(OC)c1OC,x,x,-20.1%,-4.4%,9.2µM*,8.2µM*
CC(O)CN(C)C (configuration not stated),x,x,x,x,-9.5%,14.0%
CCOc1ccc(/C=N/NC(=O)c2csc(C)c2C)c(OCC)c1,0.1%,0.1%,-5.7%,3.5%,-7.2%,3.0%
O=C(Nc1nnc(SCC(=O)N2CCCc3ccccc32)s1)c1ccccc1,-0.2%,1.0%,9.0%,-6.3%,-7.5%,13.6%
NC1=NC(c2ccc(Cl)cc2)C(C(=O)c2ccccc2)N1 (configuration not stated),18.4µM*,14.6µM*,-6.8%,u,11.6µM*,u

# Screens (PubChem BioAssay)
